Experiment [1] deals with Plasmodium falciparum Sir2 (PF13_0152, Sir2A). The experiment in a line: pfSir2 binders on small-molecule microarrays, primary screen, biochemical, small-molecule microarray, 635 nm fluorescence (AID 1098).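 Note: score merges spot fluorescence intensity with its signal-to-noise ratio.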 Conditions: small-molecule microarray binding, fluorescence 635 nm; higher = more signal.
Experiment [2] is described as follows: small-molecule microarray binders of probe aDKK1, primary screen, biochemical, biotinylated probe, 635/667 nm fluorescence (AID 1099).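 Note: score merges 667nm spot fluorescence with signal to noise across triplicate slides.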 Conditions: higher = more signal.
Experiment [3] in a line: small-molecule microarray binders of probe aCHRDL2, primary screen, biochemical, biotinylated probe, 635/667 nm fluorescence (AID 1100). Conditions: higher = more signal.
Experiment [4] is described as follows: splicing luciferase reporter signal modulators, primary screen, spliceosome inhibition project, cell-based, HEK293, splice +/- reporter (AID 1101).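 Note: HEK293 cells carrying a splicing-competent luciferase reporter gene; test concentration not given here.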 Conditions: luminescence, 24 h, higher = more signal, called active from +8 up or from −8 down.
The target of experiment [5] is Fibroblast growth factor 10 (Homo sapiens) (UniProt O15520). The experiment in a line: FGF10 binders on small-molecule microarrays, primary screen, biochemical, small-molecule microarray, 635 nm fluorescence (AID 1102). Conditions: FGF10 binding, fluorescence 635 nm, higher = more signal.
Experiment [6] deals with glycogen synthase kinase-3 (GSK3A per assay name; protocol says GSK3B). The experiment in a line: GSK3 binders on small-molecule microarrays, primary screen, biochemical, small-molecule microarray, 635 nm fluorescence, GSK3A (AID 1103). Note: the record names both GSK3A and GSK3B. Conditions: small-molecule microarray binding, fluorescence 635 nm; higher = more signal.
Experiment [7] concerns the target Epidermal growth factor receptor (Homo sapiens) (UniProt P00533). The experiment in a line: EGFR binders on small-molecule microarrays, primary screen, biochemical, small-molecule microarray, 635 nm fluorescence (AID 1104).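 Note: score merges 667 nm emission intensity with spot signal to noise over triplicate slides.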 Conditions: EGFR binding, higher = more signal.
The target in experiment [8] is Follistatin-related protein 3 (Homo sapiens) (UniProt O95633). The experiment in a line: FSTL3 binders on small-molecule microarrays, primary screen, biochemical, small-molecule microarray, 635 nm fluorescence (AID 1105).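 Note: score merges emission near 667 nm and signal to noise per printed spot across three slides.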 Conditions: FSTL3 binding, higher = more signal.
Experiment [9] concerns the target Dickkopf-related protein 1 (Homo sapiens) (UniProt O94907). The experiment in a line: DKK1 binders on small-molecule microarrays, primary screen, biochemical, small-molecule microarray, 635 nm fluorescence scan (AID 1106).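 Note: score merges emission near 667 nm with signal to noise over three replicate slides.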 Conditions: DKK1 binding, higher = more signal.
Experiment [10] has as its system Inhibin beta A chain (activin A). The experiment in a line: INHBA (activin A) binders on microarrays, primary screen, biochemical, small-molecule microarray, 635 nm fluorescence scan (AID 1107).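 Note: mouse activin A protein probed at 4.33 µg/mL on printed slides; score merges bound-protein fluorescence near 667 nm with spot signal-to-noise.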 Conditions: small-molecule microarray binding, higher = more signal.
For experiment [11], the system named is Human papillomavirus type 1a protein E7 (residues 44-93). The experiment in a line: HPV1a E7 fragment binders on microarrays, primary screen, biochemical, small-molecule microarray, residues 44-93, 635 nm fluorescence (AID 1108).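 Note: E7 fragment applied at 1 µg/mL in TBST for 1 h at 4 C; score combines spot fluorescence with its signal to noise ratio.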 Conditions: small-molecule microarray binding, fluorescence 635 nm; higher = more signal.
Experiment [12] is described as follows: modulators of HCV replicon luciferase signal, primary screen, HCV replication inhibitor project, Huh7 cells, luciferase reporter (AID 1109).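 Note: huh7 hepatoma cells harbouring a luciferase neomycin HCV replicon reporter; luciferase luminescence as measure of HCV replicon replication; test concentration not given here.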 Conditions: 48 h, higher = more signal. In general terms: Replicon systems follow genome replication, usually without infectious particles.
Experiment [13] deals with Left-right determination factor 2 (Homo sapiens) (UniProt O00292). The experiment in a line: LEFTY2 binders on small-molecule microarrays, primary screen, biochemical, small-molecule microarray, 635 nm fluorescence scan (AID 1110). Conditions: LEFTY2 binding, higher = more signal.
In experiment [14] the target is Calmodulin-1 (Homo sapiens) (UniProt P0DP23). The experiment in a line: CALM1 binders on microarrays, EGTA buffer, profiling panel, biochemical, small-molecule microarray, Cy5-labelled CALM1 (AID 1111).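 Note: labelled calmodulin applied in Tris saline Tween buffer holding calcium plus EGTA and DTT.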 Conditions: Cy5-CALM1 binding fluorescence, higher = more signal.
The target is the same in experiment [15]. The experiment in a line: calcium-bound CALM1 binders on microarrays, profiling panel, artefact control for SMM control-protein annotation, biochemical, small-molecule microarray, Cy5-labelled CALM1, plus calcium (AID 1112).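 Note: score merges spot fluorescence with signal to noise from triplicate slides.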 Conditions: Cy5-CALM1 binding fluorescence, higher = more signal.
Experiment [16] is described as follows: small-molecule microarray binders of probe aWnt5a, primary screen, biochemical, biotinylated probe, 635/667 nm fluorescence (AID 1113).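 Note: score merges 667 nm fluorescence intensity with signal-to-noise per printed feature.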 Conditions: higher = more signal.
A short description of experiment [17]: small-molecule microarray binders of probe aShh, primary screen, biochemical, biotinylated probe, 635/667 nm fluorescence (AID 1114).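 Note: probe is biotin-labelled aShh protein from a stem cell growth factor screen; measures binding of labelled protein to compounds printed on the slide; score merges feature fluorescence at 667 nm with signal-to-noise.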 Conditions: higher = more signal.
A short description of experiment [18]: small-molecule microarray binders of probe aNog, primary screen, biochemical, biotinylated probe, 635/667 nm fluorescence (AID 1115).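 Note: probe is biotinylated aNog protein used at 0.15 µg/mL for 1 h at 4 C; z-score combines 667 nm fluorescence of each spot with its signal to noise.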 Conditions: higher = more signal.
Experiment [19] addresses Torsin-1A-interacting protein 1 (Homo sapiens) (UniProt Q5JTV8). The experiment in a line: LAP1 binders from COS7 cell lysate, primary screen, small-molecule microarray, 635/667 nm fluorescence (AID 1116). Conditions: COS7-hLAP1 lysate binding, 635 nm fluorescence, higher = more signal.
The target of experiment [20] is Alpha-bungarotoxin (Bungarus multicinctus) (UniProt P60615). The experiment in a line: alpha-bungarotoxin binders on microarray, profiling panel, artefact control for SMM control protein annotation, biochemical, small-molecule microarray, Alexa647 label, 635/667 nm fluorescence (AID 1117). Conditions: alpha-BTX-A647 binding fluorescence, higher = more signal.

Active and inactive are the calls of the source.

Follistatin-related protein 3 (Homo sapiens), sequence (O95633 whole entry, looked up): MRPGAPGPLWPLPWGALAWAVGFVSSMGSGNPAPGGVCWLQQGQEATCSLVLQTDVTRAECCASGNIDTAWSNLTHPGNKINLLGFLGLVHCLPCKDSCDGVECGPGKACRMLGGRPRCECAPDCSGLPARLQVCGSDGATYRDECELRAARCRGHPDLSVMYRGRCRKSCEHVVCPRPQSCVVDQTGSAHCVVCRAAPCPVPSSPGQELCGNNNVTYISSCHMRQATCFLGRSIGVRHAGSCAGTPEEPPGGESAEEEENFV
Torsin-1A-interacting protein 1 (Homo sapiens), sequence (Q5JTV8 whole entry, looked up): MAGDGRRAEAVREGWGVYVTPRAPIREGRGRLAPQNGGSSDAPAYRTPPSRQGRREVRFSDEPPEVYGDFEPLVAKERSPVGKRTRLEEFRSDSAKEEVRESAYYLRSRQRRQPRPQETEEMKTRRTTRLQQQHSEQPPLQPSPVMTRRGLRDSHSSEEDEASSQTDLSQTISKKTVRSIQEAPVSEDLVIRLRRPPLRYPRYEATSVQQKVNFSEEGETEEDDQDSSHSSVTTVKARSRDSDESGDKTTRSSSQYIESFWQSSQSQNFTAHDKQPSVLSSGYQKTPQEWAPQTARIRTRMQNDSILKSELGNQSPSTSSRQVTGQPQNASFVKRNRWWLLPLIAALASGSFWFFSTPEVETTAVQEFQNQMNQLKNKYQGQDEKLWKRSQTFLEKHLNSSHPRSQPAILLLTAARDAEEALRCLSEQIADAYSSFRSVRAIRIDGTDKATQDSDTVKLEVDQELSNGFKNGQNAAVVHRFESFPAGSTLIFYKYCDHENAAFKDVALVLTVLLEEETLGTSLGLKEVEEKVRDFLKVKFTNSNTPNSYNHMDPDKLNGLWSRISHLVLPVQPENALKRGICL
Alpha-bungarotoxin (Bungarus multicinctus), sequence (P60615 whole entry, looked up): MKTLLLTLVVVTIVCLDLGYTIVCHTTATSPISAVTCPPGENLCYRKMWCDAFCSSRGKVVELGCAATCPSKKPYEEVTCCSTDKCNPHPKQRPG
Fibroblast growth factor 10 (Homo sapiens), sequence (O15520 whole entry, looked up): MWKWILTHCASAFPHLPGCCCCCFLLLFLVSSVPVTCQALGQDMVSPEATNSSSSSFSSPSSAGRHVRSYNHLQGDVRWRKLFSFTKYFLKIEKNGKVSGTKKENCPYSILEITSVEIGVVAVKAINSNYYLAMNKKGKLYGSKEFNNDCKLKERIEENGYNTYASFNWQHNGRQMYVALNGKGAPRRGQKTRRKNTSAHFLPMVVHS
Left-right determination factor 2 (Homo sapiens), sequence (O00292 whole entry, looked up): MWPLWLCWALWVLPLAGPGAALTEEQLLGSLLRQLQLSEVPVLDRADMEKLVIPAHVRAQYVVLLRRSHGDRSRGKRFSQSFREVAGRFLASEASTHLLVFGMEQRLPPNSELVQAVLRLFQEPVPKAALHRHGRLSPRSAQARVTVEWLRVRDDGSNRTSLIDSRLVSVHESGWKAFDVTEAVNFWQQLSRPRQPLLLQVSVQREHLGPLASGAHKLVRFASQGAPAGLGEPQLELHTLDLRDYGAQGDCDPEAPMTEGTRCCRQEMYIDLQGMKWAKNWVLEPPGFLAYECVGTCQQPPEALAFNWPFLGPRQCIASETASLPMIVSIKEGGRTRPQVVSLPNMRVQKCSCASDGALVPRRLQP
Dickkopf-related protein 1 (Homo sapiens), sequence (O94907 whole entry, looked up): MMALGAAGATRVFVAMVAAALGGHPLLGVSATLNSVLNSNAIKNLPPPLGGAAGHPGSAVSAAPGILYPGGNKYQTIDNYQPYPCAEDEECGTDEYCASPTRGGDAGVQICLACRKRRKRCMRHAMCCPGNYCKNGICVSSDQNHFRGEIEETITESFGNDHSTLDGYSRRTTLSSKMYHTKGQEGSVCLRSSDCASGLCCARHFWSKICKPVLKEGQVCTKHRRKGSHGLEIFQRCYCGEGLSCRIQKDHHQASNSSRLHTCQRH
Epidermal growth factor receptor (Homo sapiens), sequence (P00533 whole entry, looked up): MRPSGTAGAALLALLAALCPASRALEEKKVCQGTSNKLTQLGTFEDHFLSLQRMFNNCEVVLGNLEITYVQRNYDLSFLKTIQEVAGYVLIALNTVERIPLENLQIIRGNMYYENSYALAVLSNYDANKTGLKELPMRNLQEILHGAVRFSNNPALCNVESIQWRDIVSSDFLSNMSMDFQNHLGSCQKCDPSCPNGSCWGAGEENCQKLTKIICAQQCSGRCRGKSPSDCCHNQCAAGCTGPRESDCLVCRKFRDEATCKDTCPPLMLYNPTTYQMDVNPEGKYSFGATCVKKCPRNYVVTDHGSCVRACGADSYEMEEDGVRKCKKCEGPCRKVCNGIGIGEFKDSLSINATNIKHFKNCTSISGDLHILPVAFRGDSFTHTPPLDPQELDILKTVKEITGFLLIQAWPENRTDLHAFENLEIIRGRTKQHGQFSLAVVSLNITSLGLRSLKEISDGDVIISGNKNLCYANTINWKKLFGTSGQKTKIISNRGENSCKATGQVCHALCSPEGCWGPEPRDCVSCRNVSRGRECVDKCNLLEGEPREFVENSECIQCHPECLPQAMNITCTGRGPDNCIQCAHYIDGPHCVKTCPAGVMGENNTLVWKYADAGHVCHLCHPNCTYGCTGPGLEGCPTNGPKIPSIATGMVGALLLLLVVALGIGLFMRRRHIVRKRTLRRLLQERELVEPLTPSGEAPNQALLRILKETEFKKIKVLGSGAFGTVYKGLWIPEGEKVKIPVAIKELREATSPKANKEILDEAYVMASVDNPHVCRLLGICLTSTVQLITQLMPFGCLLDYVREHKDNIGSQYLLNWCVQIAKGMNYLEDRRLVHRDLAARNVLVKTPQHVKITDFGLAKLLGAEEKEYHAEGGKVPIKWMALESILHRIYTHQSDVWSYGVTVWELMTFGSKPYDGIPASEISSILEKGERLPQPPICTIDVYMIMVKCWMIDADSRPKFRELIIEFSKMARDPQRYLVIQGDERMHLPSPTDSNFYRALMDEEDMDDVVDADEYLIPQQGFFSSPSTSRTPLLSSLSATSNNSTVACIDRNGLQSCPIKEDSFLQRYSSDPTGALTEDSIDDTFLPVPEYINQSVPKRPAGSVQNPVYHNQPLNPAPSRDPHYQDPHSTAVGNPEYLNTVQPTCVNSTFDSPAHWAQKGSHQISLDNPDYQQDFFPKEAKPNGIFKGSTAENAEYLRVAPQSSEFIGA

Turning to `COC(=O)[C@@]1(Cc2ccc(F)cc2)[C@H]2c3cc(C(=O)N4CCCC4)n(Cc4ccccn4)c3C[C@H]2CN1C(=O)c1ccccc1`, the composite z-score in experiment [1] was 0.919; in experiment [2] it was 0.757; in [3], 1.08; in experiment [5] it was 0.426; in experiment [6], 0.453; in [7] it was 0.214. In addition, the composite z-score in [8] is 0.156; in [9], -0.398; in [10] it was 0.855; in experiment [11], 1.42; in experiment [13] it was -0.649; in [14], 1.36. The composite z-score in [15] amounted to 0.652; in experiment [16], 0.139; in experiment [17], 0.704; in experiment [18] it was 0.874; in experiment [19], 1.33; in experiment [20], 0.23. For the same compound, the results for the z-score in experiment [4] and in experiment [12] were -1.88 (inactive) and -1.73, respectively.
For `COc1ccc([Si](C)(C)[C@@H]2[C@@H](CC(=O)N3CCC[C@H]3CO)O[C@]3(C(=O)N(Cc4ccc(N5CCOC5=O)cc4)c4ccccc43)[C@H]2C)cc1`, the composite z-score is 1.4 in experiment [1]; -0.3 in experiment [2]; 0.135 in experiment [3]; 0.25 in [5]; 0.946 in [6]; -0.0626 in [7]. The composite z-score in experiment [8] turned out to be 0.388; in experiment [9] it was 0.366; in experiment [10], 0.0014; in experiment [11] it was 1.06; in experiment [13] it was 0.327; in [14], 1.08. In addition, the composite z-score in experiment [15] was 0.461; in experiment [16], -0.175; in experiment [17] it was 0.0121; in [18], -0.402; in experiment [19], 1.1; in [20] it was 0.931. Besides, the z-score in experiment [4] was -1.58 (inactive); in [12], -1.58.
Turning to `[N-]=[N+]=Nc1ccccc1[C@H]1OC(c2ccc(OCCCO)cc2)=N[C@@]1(Cc1ccccc1)C(=O)NCC(O)CO` (stereo not given in full), the composite z-score was 0.315 in experiment [1]; 0.78 in experiment [2]; 0.981 in experiment [3]; -0.0795 in experiment [5]; 0.0637 in [6]; -0.942 in [7]. The composite z-score in experiment [8] was -0.283; in experiment [9], -0.535; in experiment [10], 0.647; in experiment [11], 1.38; in [13], -1.04; in [14], 1.04. For the same compound, the composite z-score stood at 1 in [15]; 0.119 in experiment [16]; 0.257 in experiment [17]; 0.0005 in experiment [18]; 1.5 in experiment [19]; 1.57 in experiment [20]. Besides, the z-score in experiment [4] was -0.562 (inactive); in experiment [12], -1.29.
Consider `CN(C)c1ccc(C(O)C2C=CC3C(=O)N(Cc4ccccc4)C(=O)C3N2n2cnnc2)cc1` (stereo not given), for which the composite z-score is 0.491 in experiment [1]; -0.393 in experiment [2]; 0.562 in experiment [3]; 0.13 in experiment [5]; -0.56 in experiment [6]; 0.268 in experiment [7]. The composite z-score was -0.0523 in experiment [8]; 0.114 in [9]; 1.28 in [10]; -1.17 in experiment [11]; 0.205 in experiment [13]; -0.207 in [14]. The composite z-score was -0.363 in experiment [15]; -0.0037 in experiment [16]; 0.108 in experiment [17]; -0.0086 in experiment [18]; 0.304 in [19]; 0.255 in [20]. For the same compound, the z-score in experiment [4] is -0.394 (inactive); in [12], -0.32.
Turning to `C=C(CCCC)/C(=C/C[C@H](OC(C)=O)c1cccc(OCCO)c1)c1cnc2ccccc2c1`, the composite z-score in [1] is 0.989; in experiment [2] it was -0.149; in [3], -0.0497; in experiment [5] it was -0.252; in experiment [6] it was -0.31; in experiment [7], 0.228. The composite z-score was 0.234 in experiment [8]; 0.0193 in experiment [9]; 1.83 in [10]; -0.114 in experiment [11]; -0.234 in [13]; -0.437 in [14]. Moreover, the composite z-score was -0.896 in experiment [15]; -0.0684 in experiment [16]; 0.0723 in [17]; 0.0664 in experiment [18]; 0.558 in experiment [19]; 0.387 in experiment [20]. Besides, the z-score in [4] is -0.142 (inactive); in [12], -2.3.

(Values after PubChem BioAssay.)
